Shiga inhibitor – Shiga toxin inhibition. Vero cells, Shiga toxin protein synthesis inhibition reporter. inhibition, % at 38.7 µM. 9.2% of 290,000 active. AID 2315; in the data active means inhibition mostly above about 28%, no sharp cut-off; inactive means mostly below about 43%; further: 0% is about no effect
Pf growth 48h – inhibits P. falciparum growth in the first generation, 48 h. Potency, µM (doses to about 28.7 µM), without a hit: at the top dose activity change, negative = inhibition, actives largely listed as inhibitors. P. falciparum luciferase growth in erythrocytes, 48 h. 5.9% of 310,000 active. AID 504832; further: potency means the concentration at half of the fitted maximal effect; on the % scale 0 is the no-effect control and ±100 the full control effect
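Erythrocytes infected with P. falciparum carrying an integrated firefly luciferase reporter (2% hematocrit, 0.1% parasitemia final) were exposed to compounds in RPMI 1640 with 0.5% Albumax at 37 C, 5% CO2. Growth inhibition was scored as reduced luminescence.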
HCMV antiviral – human cytomegalovirus inhibition; HFF cells, HCMV-luciferase reporter, 72 h; hits give low values; activity change, negative = inhibition, % at 57.5 µM; 4.5% of 410,000 active; AID 1259415; in the data active means activity change below about -60%; inconclusive means no clear call, values can overlap the other calls; inactive means above about -39%; further: on the % scale 0 is the no-effect control and ±100 the full control effect
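Compounds were evaluated in HFFs infected with an HCMV luciferase reporter virus (MOI 1 PFU/cell). Luciferase in lysates collected 72 h post infection served as the replication measure.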
CHX counter – counter-screen hit for Shiga toxin inhibitors, cycloheximide | cell reporter, cycloheximide protein synthesis inhibition counterscreen | max response, % | 12% of 300,000 active | AID 2314; in the data active means max response mostly above about 13%, no sharp cut-off; inactive means mostly below about 14%; further: read at 38.3 µM for the half of the compounds with a filed dose; 0% is about no effect
HCV inhibitor – HCV inhibition. Huh7.5.1 HCVcc-Cre infection, luciferase reporter, 44 h. Potency, µM (top dose mostly 41.8 µM), for inactives: at the top dose activity change, negative = inhibition, hits mostly inhibitors. 3.4% of 340,000 active. AID 651820; further: potency means the concentration at half of the fitted maximal effect; on the % scale 0 is the no-effect control and ±100 the full control effect
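1,000 cells/well; 4 h culture; + compound; + HCVcc-Cre (~0.5 moi); 44 h; luciferase substrate, RT 15 min; read 15 sec.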
Pf growth 96h – P. falciparum growth inhibition at 96 hours; P. falciparum luciferase reporter growth, 96 h; Potency, µM (highest dose often 28.7 µM), without a hit: top-dose activity change, negative = inhibition, actives largely listed as inhibitors; 6.9% of 320,000 active; AID 504834; further: potency means the concentration at half of the fitted maximal effect; on the % scale 0 is the no-effect control and ±100 the full control effect
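Delayed-death screen, second-generation endpoint: infected erythrocytes, 2% hematocrit, 0.05% parasitemia final; 96 hours at 37 C, 5% CO2; luciferase detection reagent; luminescence decrease equals reduced growth.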
Active calls of the source: *; ? = inconclusive; nt = not tested or not shown; ! = not active in a repeat; [ ] = remark or other dose. An excerpt weighted towards active compounds, which were near 21% of everything screened. Unless noted, the call rests on the fitted dose curve; in most records, active means well fitted inhibition curve with a large enough effect; inconclusive means small, poorly fitted or top-dose-only effect, or another doubt; inactive means no such curve, though single readings can be large or run the other way.

SMILES | Shiga inhibitor | Pf growth 48h | HCMV antiviral | CHX counter | HCV inhibitor | Pf growth 96h
CCOc1ccccc1NC(=O)Nc1nnc(N2CCCCCC2)s1 | nt | nt | 13.0 | nt | nt | nt
CC1CCN(c2nc3ccc(C(=O)O)cc3s2)CC1 | -24.2 | 1.17µM* | -78.3* | -6.9 | 25.4% | -12.1%
Cc1c(Cl)cccc1NC(=O)CSc1nnc(CCNC(=O)OC(C)(C)C)o1 | -8.0 | -4.1% | ? | -4.9 | 4.5% | 10.4µM*
CCN1CCN(c2ccc(S(=O)(=O)N3CCCCC3)cc2NC(=O)c2ccc(C)o2)CC1 | nt | ? | nt | nt | -7.9%[8.37 µM] | ?
CC(C)(C)C(=O)CC(=O)Nc1ccc(Cl)c(N)c1 | 167.3* | 79.0% | 20.8 | 46.8* | 6.4% | ?
CNC(=O)c1nc(C)n(-c2cc(Cl)cc(Cl)c2)n1 | -9.0 | 9.5% | nt | 4.1 | 0.8% | 37.8%
CCc1cccc(CC)c1NC(=O)CSc1nc2ccc(N3C(=O)C4C(C3=O)[C@H]3C=C[C@@H]4C3)cc2s1 (stereo partly specified) | 18.6 | -11.8% | -71.5* | -3.8 | ? | -17.2%
Cc1ccc(-n2c(C)cc(/C=N/NC(=O)c3ccc(CN4CCOCC4)cc3)c2C)cc1 | -13.9 | ? | ? | 8.7 | 10µM* | ?
CCn1c(SCC(=O)N2CCCCC2)nnc1-c1ccc(S(=O)(=O)N2CCN(C)CC2)cc1 | -6.3 | 10.5% | 1.1 | -2.1 | -1.5% | -1.0%
CCc1ccccc1N(CC(=O)NC(C)(C)C)C(=O)CCC(=O)Nc1ccccn1 | 27.8 | -8.4% | 6.7 | -1.8 | 4.5% | ?
COc1ccc(OC)c(C2NC(=O)NC(C)=C2C(=O)Nc2ccc(C)cc2)c1 (stereo unspecified) | -7.9 | 24.6% | 27.2 | -1.1 | 9.4% | 8.0%
CCCCSc1nnc(CSc2ncccn2)n1C | 19.5 | -6.0% | 21.7 | 13.0 | 9.2% | ?
COC(=O)c1sc(S(=O)(=O)N2CCN(c3ccccc3F)CC2)c(C(=O)OC)c1C | nt | nt | -1.5 | nt | -4.4% | nt
O=C(CSc1nc(=O)n(CCN2CCOCC2)c2c1CCC2)Nc1ccccc1 | nt | nt | -11.3 | nt | nt | nt
CCCCn1nc(C(=O)Nc2ccc3c(c2)OCCO3)c2ccccc2c1=O | nt | ? | -68.6* | nt | ? | 6.57µM*
COc1ccc(CC(=O)OCC(=O)c2ccc(S(=O)(=O)N3CCCCC3)cc2)cc1 | nt | -23.2% | 7.8 | nt | -5.9% | -26.3%
CCn1c(=O)c([N+](=O)[O-])c(N2CCOCC2)c2ccccc21 | -5.0 | 8.4% | -1.0 | -4.1 | -3.2% | 10.4µM*
N/C(=N\OC(=O)c1ccc(Br)o1)c1cccnc1 | 102.5* | 223.9% | 23.6 | 35.5* | 20.1% | 38.2%
CCN1C(=O)[C@H]2[C@H]3CN=C(SCc4ccc(OC)cc4)N3[C@@](CC)(C(=O)OC)[C@H]2C1=O | nt | nt | -3.6 | nt | 5.5%[8.37 µM] | nt
Cc1cccc(N2CCC(N=CN(C)C)=N2)c1 | 99.6* | 45.7% | ? | 41.3* | -4.9% | 6.5%
COc1ccccc1OCc1nc(C#N)c(NCc2ccco2)o1 | 15.3 | -19.7% | -14.9 | 8.4 | -2.4% | 11.7µM*
COc1cc2c(cc1OC)C(C(=O)NCCC(C)C)C1CCCCN1C2=O (stereo unspecified) | -4.4 | 8.5% | 24.3 | -3.4 | 3.2% | ?
Cc1cc(C)n2nc(C(=O)Nc3ccc4c(c3)OCO4)nc2n1 | 61.1* | 52.8% | 60.4 | 31.6* | -8.0% | 4.8%
COc1ccc(CN2C(=O)CSCC2(C)C(=O)Nc2c(C)cccc2C)cc1 (stereo unspecified) | nt | nt | 49.6 | nt | nt | nt
Cc1ccc(Oc2ccc(/C=N/O)cn2)cc1 | 91.2* | 172.6% | 46.7 | 41.4* | -5.5% | 223.2%
SMILES | Shiga inhibitor | Pf growth 48h | HCMV antiviral | CHX counter | HCV inhibitor | Pf growth 96h
C1=C(c2c[nH]c3ccccc23)CCN(Cc2ccccc2)C1 | 9.7 | ? | -97.4* | 7.0 | ? | -22.2%
Brc1ccc(OCCOc2cccc3cccnc23)cc1 | 14.5 | 1.7% | -34.1 | -3.3 | 4.1% | 17.7%
CC(=O)Oc1oc(-c2ccccc2)nc1C=Nc1ccccc1 | 30.3 | 28.7% | 31.5 | 18.2 | 9.4% | 53.5%
Cc1ccc(Cn2c(SCc3ccc(C(=O)O)cc3)nc3cccnc32)cc1 | nt | nt | 18.7 | nt | nt | nt
CNS(=O)(=O)c1cnccc1N1CCN(c2cccc(Cl)c2)CC1 | -16.5 | ? | -15.0 | -2.1 | -6.1% | ?
CCOC(=O)C(C)CC(C)C(=O)N1CCOCCN(C(=O)C(C)CC(C)C(=O)OCC)CCOCC1 (stereo unspecified) | 25.7 | 8.28µM* | -0.5 | 1.4 | 1.9% | 82.1%
O=C(CCS(=O)(=O)c1cc2c(cc1Cl)NC(=O)CO2)NCCc1ccccc1 | -4.2 | 1.1% | -104.2*! | -12.9 | 0.0% | ?
O=C(C1CCCCN1S(=O)(=O)c1ccccc1)N1CCN(C(c2ccccc2)c2ccccc2)CC1 (stereo unspecified) | 12.6 | 1.85µM* | 31.6 | 2.8 | 12.6µM* | 1.85µM*
CC(=O)N1CCC(N(Cc2ccc(C)o2)C(=O)Nc2ccccc2F)CC1 | nt | nt | 17.8 | nt | nt | nt
CCc1ccc(CNC(=O)C2CCC(=O)N(CCc3ccc(Cl)cc3)C2)nc1 (stereo unspecified) | -2.3 | -18.8% | -8.8 | 6.9 | -2.6% | 11.8%
CCOC(=O)CC(=O)CSc1nc2ccc(C)cc2cc1C#N | 106.9* | -3.7% | 72.0 | 37.2* | 11.0% | 5.5%
Cc1ccc2[nH]c3c(c2c1)CN(C(=O)CN1C[C@H]2C[C@@H](C1)c1cccc(=O)n1C2)CC3 | -5.8 | ? | -6.1 | -2.7 | 12.0% | ?
Cc1cccc(OC(=O)c2snnc2C)c1C | nt | nt | -12.4 | nt | nt | nt
CC(NCc1ccc(F)cc1)C(=O)Nc1cc(S(=O)(=O)N2CCCCC2)ccc1Cl (stereo unspecified) | -18.1 | ? | 65.6 | 1.0 | ? | ?
CCCCn1c(N)c(N(CC(C)C)C(=O)c2ccc(OCc3c(C)noc3C)cc2)c(=O)[nH]c1=O | nt | ? | -20.9 | nt | 13.3% | 8.8%
CCN1CCN(CC(=O)Nc2ccc(S(=O)(=O)N3C(C)CCCC3C)cc2)CC1 (stereo unspecified) | -14.1 | 39.0% | -99.4* | -5.4 | 16.5% | -23.1%
COc1ccc(-n2c(C)nn(C)c2=O)cc1 | -3.5 | 18.0% | 15.3 | -6.0 | 8.3% | ?
CCNC(=O)C1(C)CCN(C(=O)c2ccccc2OC(F)(F)F)C1 (stereo unspecified) | nt | nt | -9.1 | nt | nt | nt
CN(CC(=O)Nc1cccc(F)c1)C(=O)c1cn(-c2ccccc2)nc1-c1ccc(Cl)cc1 | nt | 14.7µM* | ? | nt | ? | ?
Cc1ccc(C)c(NC(=O)CSc2nnc(CCNC(=O)OC(C)(C)C)o2)c1 | -11.0 | nt | 9.4 | -7.2 | 1.1% | -11.2%
CNc1nnc(-c2ccc(N(C)C)cc2)s1 | 18.7 | 129.0% | 33.3 | 17.6* | 9.7% | -16.5%

Source: PubChem BioAssay
